We go through 99 molecules from PubChem BioAssay AID1259343 (VanderVen Lab, College of Veterinary Medicine, Cornell …, 2017).

Structures are written as SMILES. The whole screen tested about 6,200 compounds, of which about 2,900 (47%) were called active. So high a share suggests a set chosen from earlier hits. Some of the results follow. Unmarked numbers belong to inactive results. Cut-off read from the data, not from the text of the source: active = inhibition above about 50%; inactive = the rest.

A short description of this experiment: Mycobacterium tuberculosis growth inhibition, primary screen (AID 1259343). The settings on record: inhibition: at 10 µM, active compounds read high; outcome: 10 uM.
Take `CN(C)C(=O)CSCC(=O)O`: the inhibition was -0.78%. Then `CSc1ccc(NC(=O)CN(C)Cc2ccc3c(c2)OCO3)cc1`, with 72.3% (active); and `O=C(Nc1nnc(SCCc2ccccc2)s1)C1CCCCC1`, with 3.18%. On to `Cc1ccccc1-c1nc(CN2CCN(c3ncc4ccccc4n3)CC2)c(C)o1`, for which the inhibition is 20.3%. For the molecule `CC(=O)Oc1ccc2c(=O)c(Oc3ccc(F)cc3)c(C(F)(F)F)oc2c1`, the inhibition was 18.9%. For the molecule `Cc1cc(C)cc(-c2n[nH]c(=S)o2)c1`, the inhibition is 101% (active). Regarding `CN=c1scc(-c2ccco2)n1N=Cc1c(O)ccc2ccccc12`, the inhibition is 54.4% (active). With `COc1ccc(OCCCCOc2ccccc2)cc1`, the inhibition was 27.8%. For `CNC(=O)C(C#N)C(=O)CCc1cccc(OC2CCCC2)c1` (centres undefined), the inhibition is 54.1% (active). As for `COc1cccc(Oc2cncnc2-c2ccc(OC)cc2O)c1`, the figure is 76.5% (active); as for `CCCCn1c(C2CCCCC2)nc2oc3ccccc3c(=O)c2c1=O`, -33.2%; as for `CN(CCCCCCCCCCN(C)C(=O)Oc1cccc([N+](C)(C)C)c1)C(=O)Oc1cccc([N+](C)(C)C)c1`, 49.3%. As to `CCc1ncc(CN2CCC(C(=O)Nc3ccc(Oc4ccccc4F)cc3)CC2)cn1`, the inhibition is 86.1% (active). As for `Fc1ccc(-c2cnc(CSc3nnnn3C3CC3)o2)cc1`, the inhibition was 8.58%. Consider `CCc1c(C)nc(-n2nc(C)cc2NC(=O)c2ccc(OC)cc2)[nH]c1=O`, for which the inhibition was 99.8% (active). In the case of `COCC(=O)Nc1ccc(-c2cc(OC)cc(OC)c2)cc1`, the inhibition was 88.7% (active).

In the case of `Cc1csc(C(C)NCc2ccc(OCC(C)C)cc2)n1` (centres undefined), the inhibition is 51.6% (active).

Consider `CCc1c(C)nc(-n2nc(C)cc2NC(=O)c2cccc(C)c2)[nH]c1=O`, for which the inhibition was 101% (active).

Consider `Fc1ccc(-c2nnc(-c3ccc4c(c3)OCO4)o2)cc1`, for which the inhibition is 70.5% (active).

As for `Cc1sc(NC(=O)C2CC2)c(C(=O)N2CCc3ccccc32)c1C`, the inhibition was -6.91%.

On to `C=CCc1cc([N+](=O)[O-])ccc1O`, for which the inhibition is 101% (active). As for `O=c1c2c(F)c(F)c(F)c(F)c2on2c3c(nc12)CCCC3`, the figure is 44.8%; as for `Cc1nc(-c2ccccn2)[nH]c(=O)c1CC(=O)N1CCc2ccccc2C1`, 67.7% (active); as for `CCc1cc(OCc2ccc(C(N)=O)cc2)ccc1Cl`, -54%. Consider `COc1ccc(C)cc1CCNC(=O)c1ccsc1`, for which the inhibition was 26.8%.

As for `c1ccc(-c2cnc(CSc3nnnn3C3CC3)o2)cc1`, the inhibition is 18.6%. Then `CC(C)c1nc(SCC(=O)N(C)CCOc2ccc(Cl)cc2)n[nH]1`, with 34.8%.

With `COc1ccc(C(CC(=O)c2cccs2)Sc2ccccc2NC(C)=O)cc1` (centres undefined), the inhibition was 53.2% (active). `c1ccc2c(c1)oc1c(NC3CCCCCC3)ncnc12`: the inhibition is 102% (active). Turning to `O=C(Nc1cc(F)c(N2CCCC2)c(F)c1)C1CC1c1cccnc1` (centres undefined), the inhibition is 32.7%.

For the molecule `O=c1oc2ccc(O)cc2s1`, the inhibition was 83.8% (active). On to `Cc1ccn2c(=O)nc(SCc3ccc(Cl)cc3Cl)nc2c1`, for which the inhibition was 31.1%. Turning to `Cc1nnsc1C(=O)N1CCCC(C(=O)Nc2cccc(-c3ccc(F)cc3)c2)C1` (centres undefined), the inhibition was 17.2%. With `S=c1[nH]nc(-c2ccc(Cl)cc2)o1`, the inhibition was 41.4%. Then `O=C(CCN1CCCCC1c1cccnc1)Nc1nc2ccccc2s1` (centres undefined), with 35.6%; and `COc1cccc(-c2ccc(NC(=O)C3CCCN(Cc4cccc(O)c4)C3)cc2)c1` (centres undefined), with 70.1% (active). With `ClC12CC3CC(C1)CC(c1nnc(-c4ccco4)o1)(C3)C2`, the inhibition was 12.4%.

For `Cc1cc(C)c(CNC(=O)c2ccc3ccccc3n2)c(=O)[nH]1`, the inhibition is 70.6% (active). Consider `O=C(Nc1cccc(-c2nc3c(s2)CCCC3)c1)C1CC1`, for which the inhibition was 7.39%. As for `COc1ccccc1C1(O)CCN(CCCn2c3ccccc3c3ccccc32)CC1`, the figure is 51.9% (active). For the molecule `O=C(NCCC(=O)N1CCOC(COCc2ccc(F)cc2Cl)C1)OCc1ccccc1` (centres undefined), the inhibition is 61% (active).

With `CC(=O)Nc1ccc(Sc2nc(C)cc(C)c2C#N)cc1`, the inhibition is -11.9%. Turning to `Oc1ccc(N2CCN(Cc3nc(-c4ccc(C(F)(F)F)cc4)no3)CC2)cc1`, the inhibition was 72.1% (active). On to `O=C(CCC(F)(F)F)N1CCC(CO)(CCc2ccccc2)CC1`, for which the inhibition is 25.8%. Take `CC(C)Cc1cc(C(=O)N2CCOC(CCCc3ccccc3)C2)n[nH]1` (centres undefined): the inhibition is 54.1% (active). Then `CCC(C)c1ccc(Nc2nc(C)c(C)s2)cc1` (centres undefined), with 41.7%; and `CC(=NCCCn1ccnc1)c1c(-c2ccccc2)[nH]n(-c2nc3ccccc3s2)c1=O`, with 52.5% (active). As for `CCCCN=C1SCC(c2cc(C)n(Cc3ccco3)c2C)=NN1C`, the figure is 44%; as for `N#Cc1cccc(S(=O)(=O)Oc2ccc(F)c(F)c2)c1`, 100% (active). On to `CC(C)c1ccc(Nc2nccc3c2ncn3Cc2ccccc2)cc1`, for which the inhibition was 73% (active). As for `COc1ccc(NC(=O)c2sc(=O)n(Cc3ccc(C)cc3)c2C)cc1OC`, the inhibition is 41.4%. As for `COC(=O)CSc1ncnc2c1nnn2-c1ccc(F)cc1`, the figure is 89.9% (active); as for `Cc1ccc(C)c(C(C)CNC(=O)c2cnccn2)c1` (centres undefined), 21.5%. As for `FC(F)(F)c1ccccc1CCNc1nncc(-c2ccccc2)n1`, the figure is -20%. As for `O=C1c2ccccc2S(=O)(=O)N1Cc1ccccc1Oc1ccccc1`, the figure is 8.36%; as for `Clc1ccc(N=C2SCCN2C2CCCCC2)cc1`, 90.5% (active); as for `N#CC(O[C@@H]1O[C@H](CO[C@@H]2O[C@H](CO)[C@@H](O)[C@H](O)[C@H]2O)[C@@H](O)[C@H](O)[C@H]1O)c1ccccc1` (some centres undefined), -0.91%.

Turning to `CCCC(C)c1nnc(NC(=O)c2cnc(-c3ccccn3)nc2)s1` (centres undefined), the inhibition was -2.11%. As for `CCOc1ccc2oc(C(=O)NC(C)(C)CC)c(C)c2c1`, the figure is 64% (active); as for `Cc1ccc(/C=C2\CNC/C(=C\c3ccc(C)cc3)C2=O)cc1`, 27.8%. As to `O=S(=O)(NC1CCCCCCC1)c1ccccc1F`, the inhibition is 29.7%. Take `C(=Nc1ccc(C23CC4CC(CC(C4)C2)C3)cc1)c1cccnc1`: the inhibition was 7.01%. Then `Cc1cc(Cl)ccc1C(=O)C1CCCN(Cc2ccc(C#CCCO)cc2)C1` (centres undefined), with 77.5% (active).

On to `COC(=O)c1ccc(COc2ccc(C3C4=C(Nc5nnnn53)C(C(C)(C)C)CCC4)cc2)cc1` (centres undefined), for which the inhibition is 88.6% (active). As for `CC(C)Cc1ccc(-c2csc(NC(=O)C3COCCO3)n2)cc1` (centres undefined), the figure is 90.5% (active).

For the molecule `O=C(NCC(=O)N1CCCCC1)c1sc2ccccc2c1Cl`, the inhibition is 70.3% (active). Turning to `CS(=O)(=O)NCc1cccc(-c2ccc(C#N)s2)c1`, the inhibition was 2.92%. With `COC(=O)c1cc(C=O)c2ccc3ccccc3n12`, the inhibition is 27.1%. As for `CC(=O)Nc1ccc(NC(=O)Cn2nc(C)c([N+](=O)[O-])c2C)cc1`, the figure is 92.6% (active); as for `O=C(NC12CC3CC(CC(C3)C1)C2)c1cccs1`, 98.1% (active); as for `COc1ccc(C(=O)C=Cc2cccc(O)c2)cc1F`, 87.2% (active). Take `O=C(O)CCN(Cc1ccco1)c1nc(-c2cccc(Br)c2)nc2ccccc12`: the inhibition is 2.99%. As for `O=C(c1ccc(-c2ccccc2)cc1)C1CCCN(C(=O)c2ccsc2)C1` (centres undefined), the inhibition is 74.6% (active).

Take `Cc1cc(C)nc(Oc2ccc(Br)cc2Br)n1`: the inhibition is 75.3% (active). As for `O=C(O)c1ccc(F)c(COc2ccc(F)cc2)c1`, the figure is 18.4%. On to `COc1ccc(-c2cc3nc(C)cc(NC(C)c4ccccc4)n3n2)cc1OC` (centres undefined), for which the inhibition is 26.1%. Turning to `CN(C)C(=O)On1nnc2ccccc21`, the inhibition is 26.9%. Then `Oc1c(Br)cc2oc3c(c2c1C=NCc1ccncc1)CCCC3`, with 84% (active). Then `N#CC(C#N)=NNc1ccc(SC(F)F)cc1`, with 82.4% (active); and `CC(=NNC(=O)NC1CCCCC1)c1ccco1`, with -56.6%; and `Cc1cc(C)cc(NC(=O)CSc2nccn(-c3cccc(F)c3)c2=O)c1`, with 66.8% (active).

For the molecule `COC(=O)c1ccc(F)c(NS(=O)(=O)c2ccc(Cl)c(C(F)(F)F)c2)c1`, the inhibition is 41.9%. As for `CC(C)c1noc(-c2ccc(NC(=O)N3CCCC3)cc2)n1`, the inhibition is 73.4% (active). As for `CCCCN(C)C(=O)c1cc(-c2ccc(C)s2)[nH]n1`, the figure is 25.6%; as for `NC(Cc1ccc(C(F)(F)F)cc1)c1csc(Nc2cnccn2)n1` (centres undefined), 53% (active). For the molecule `Cc1cccc(OCCNC(=O)c2c(NC(=O)C3CC3)sc(C)c2C)c1`, the inhibition is 20.2%.

Regarding `O=C(C=Cc1ccc2c(c1)OCO2)c1ccc(Br)cc1`, the inhibition is -39.3%. Then `Cn1nc(CC(=O)NC2CCC3CCCCC3C2)c2ccccc2c1=O` (centres undefined), with 14.5%; and `Cc1ncsc1CCC(=O)N1CCC(C(=O)Nc2cccc(-c3ccco3)c2)CC1`, with 86.6% (active); and `O=S(=O)(/C=C/c1ccccc1)NCCc1cccc2ccccc12`, with 6.24%. Then `O=C(Nc1ccnn1C1CCCCC1)c1c(O)cc(F)cc1F`, with 29.4%; and `FC(F)(F)c1cccc(CSc2ncnc3ccccc23)c1`, with 38.1%.

Turning to `CCCC1CCCN(C(=O)c2cc3ccccc3cc2O)CC1` (centres undefined), the inhibition was 23.5%. Take `Clc1ccccc1-c1nnc(SCc2ccccc2)o1`: the inhibition is 74.3% (active). Take `Cc1ccc(C)n1-n1c(C)nc2scc(-c3cccs3)c2c1=O`: the inhibition was 27.9%.

With `COC(=O)c1ccc(NC(=O)c2ccc(Br)o2)cc1`, the inhibition was 83.8% (active). Regarding `CNc1ccc(C(=O)N2CCOC(COc3ccc(Cl)c(C)c3)C2)cc1` (centres undefined), the inhibition was 53% (active). Take `CCc1ccccc1Nc1nnc(SCC(=O)NC(C)C)s1`: the inhibition is 102% (active). Turning to `O=C(Cc1noc(C2CC2c2ccc(Cl)cc2)n1)NC1CCCC1` (centres undefined), the inhibition is 91.9% (active).
